Assay results from PubChem BioAssay AID1981 (Southern Research Specialized Biocontainment Screening …, 2009).
In all, about 2,200 compounds went through this assay and about 480 (22%) were called active. No rule for the calls is given here. These entries were drawn from the full list. Entries with a potency or affinity are not part of this list.

assay: S. Typhimurium GFP fluorescence dose response in modified counterscreen for PhoP regulon inhibitor project (AID 1981); details: 4 h; series mostly up to 150 µM; inhibition: at the top concentration;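 also: 0% = induced DMSO wells and 100% = uninduced wells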

Row | Structure (SMILES) | inhibition
1 | COc1ccc(CCNC(=O)c2ccc(CN3CCOCC3)cc2)cc1 | -9.72% (inactive)
2 | CN(C(=S)Nc1ccc(Oc2ccccc2)cc1)c1ccc(O)cc1 | -27.1% (inactive)
3 | O=S(=O)(c1ccccc1)N(CC(O)Cn1c2ccccc2c2ccccc21)c1ccccc1 (stereo not drawn) | -9.4% (inactive)
4 | OCCN(CCO)CC(O)Cn1c2ccccc2c2ccccc21 (stereo not drawn) | -6.19% (inactive)
5 | CCOC(=O)C1CCCN(S(=O)(=O)c2ccc(Br)c(OC)c2)C1 (stereo not drawn) | 2.54% (inactive)
6 | Cc1cc(C)nc(N2CCCC(C(=O)Nc3ccc4nc(C)c(C)nc4c3)C2)n1 (stereo not drawn) | -12.8% (inactive)
7 | Nc1nnc(SCc2ccc3c(c2)OCO3)s1 | -5.33% (inactive)
8 | O=C(c1cn(-c2ccccc2)nc1-c1cccnc1)N1CCCCC1 | -8.46% (inactive)
9 | Cc1cccc(-n2nc3c(c2NC(=O)c2ccco2)CSC3)c1C | -5.76% (inactive)
10 | O=[N+]([O-])c1nn(-c2cccc(Cl)c2)n(O)c1=NCc1cccnc1 | -14.4% (inactive)
11 | Cc1nc(N2CCN(c3ccccc3)CC2)nc2c1C(=O)CC(C)C2 (stereo not drawn) | -11.1% (inactive)
12 | Cc1ccccc1NC(=S)NC1CCN(Cc2ccccc2)CC1 | -11.4% (inactive)
13 | CCCCC1(CCCC)C(=O)NC(=Nc2cccc(C)c2)NC1=O | 4.62% (inactive)
14 | CCn1cc(C(=O)O)c(=O)c2cc(F)c(N3CCN(C(=S)NC(=O)c4ccccc4Cl)CC3)cc21 | 37.6% (inactive)
15 | O=C(Cn1cnc2scc(-c3ccccc3)c2c1=O)N1CCOCC1 | -6.78% (inactive)
16 | Cc1ccccc1-n1nc(-c2ccc(N)cc2)cc1N | -2.22% (inactive)
17 | N#CCOC(=O)c1sccc1-n1cccc1 | -8.78% (inactive)
18 | COc1ccc(/C=C(\NC(=O)/C=C/c2ccco2)C(=O)NCCc2nc3ccccc3[nH]2)cc1 | 6.45% (inactive)
19 | S=C(NCc1cccnc1)Nc1ccc(Cl)cc1 | 8.22% (inactive)
20 | O=[N+]([O-])c1ccc(Sc2nc3ccccc3o2)c([N+](=O)[O-])c1 | 29.7% (inactive)
21 | COc1ccc(-c2csc(NCc3ccco3)n2)cc1 | 9.28% (inactive)
22 | N#CC1=C(N)SC(N)=C(C#N)C1c1ccc([N+](=O)[O-])cc1 | -7% (inactive)
23 | COc1cccc2c(=O)c3c(cnn3C)n(C)c12 | 1.4% (inactive)
24 | COc1ccc(-c2cc(C(=O)O)[nH]n2)cc1OC | 6.16% (inactive)
25 | Cn1c(-c2ccc(N)cc2)nc2ccccc21 | -15.1% (inactive)

Row | Structure (SMILES) | inhibition
26 | CCC(=O)NC1=C(NC(C)c2ccccc2)C(=O)c2ccccc2C1=O (stereo not drawn) | 2.8% (inactive)
27 | COC(=O)c1sc2ccccc2c1-n1cccc1C(=O)C(=O)Nc1ccc(Cl)cc1 | -6.16% (inactive)
28 | Cn1c(=O)n(CC(=O)Nc2ccccc2)c2ccccc21 | -5.81% (inactive)
29 | COc1ccc(C(=O)Nc2cc(C)ccc2NC(=O)COc2ccccc2)cc1 | -7.99% (inactive)
30 | CCN(Cc1ccccc1)C(=O)CN1C(=S)NC(C)(C)CC1C (stereo not drawn) | -16.8% (inactive)
31 | CCOC(=O)Cn1nnnc1C(C(C)C)N(Cc1cccs1)Cc1cc2cc(C)ccc2[nH]c1=O (stereo not drawn) | -14.5% (inactive)
32 | CCN(CC)C(=O)CP(=O)(c1ccccc1)c1ccccc1 | -24.6% (inactive)
33 | Cc1cc(C2=NNC(=NC3CC3)SC2)c(C)n1-c1ccccc1 | -27.7% (inactive)
34 | Nc1cc(N)nc(SCC(=O)Nc2ccc3c(c2)OCCCO3)n1 | -1.56% (inactive)
35 | COc1ccc(C(=O)N2CCN(C(=O)c3ccco3)CC2)cc1OC | -6.92% (inactive)
36 | CCOC(=O)c1sc2nccc(N(C)C)c2c1N=CNOCc1c(F)cccc1Cl | 4.36% (inactive)
37 | O=C(CSc1nnc(-c2cccs2)n1-c1ccccc1)NCc1ccc2c(c1)OCO2 | -12.3% (inactive)
38 | COc1cccc(-c2nnc(SCC(=O)Nc3ccc(OC)c(OC)c3)n2N)c1 | -7.18% (inactive)
39 | CCCc1cc(-c2nc(N)ncc2-c2ccc3c(c2)OCCCO3)c(O)cc1OC | -11.7% (inactive)
40 | CCC(CC)C(=O)Nc1cccc(C(=O)N2CCCC2)c1 | 1.33% (inactive)
41 | CCOC(=O)c1[nH]c2ccccc2c1NC(=O)NC1CCCCC1 | 0.89% (inactive)
42 | CCOC(=O)CCCNC(=O)COC(=O)CCC(=O)c1ccc(F)cc1 | 16.4% (inactive)
43 | Cn1c(-c2ccc3nc(N)sc3c2)nc2cc(N)ccc21 | -13.2% (inactive)
44 | COc1cc(C=O)ccc1OCCCOc1ccccc1[N+](=O)[O-] | -2.16% (inactive)
45 | CCOC(=O)COc1ccccc1/C=C\[N+](=O)[O-] | 20.1% (inactive)
46 | COc1ccc([N+](=O)[O-])cc1NC(=O)C(C)OC(=O)c1ccccc1C(=O)c1ccc(Cl)cc1 (stereo not drawn) | -21.5% (inactive)
47 | Cc1ccc(S(=O)(=O)N2CCCC2C(=O)OCc2ccco2)cc1 (stereo not drawn) | 16% (inactive)
48 | Cc1nc2c(C(=O)NCCC(C)C)c[nH]n2c(=O)c1Cc1ccccc1F | 1.09% (inactive)
49 | O=C(CCn1nnc(-c2cccs2)n1)NCc1ccccc1Cl | -14.8% (inactive)
50 | Cc1ccc(CCNC(=O)C2CCCN(S(=O)(=O)c3c(C)noc3C)C2)cc1 (stereo not drawn) | 4.87% (inactive)

Row | Structure (SMILES) | inhibition
51 | CC(C)Cn1c(-c2ccccc2)nc2ccccc2c1=O | -3.38% (inactive)
52 | COc1ccc(Cl)cc1C(=O)CSc1nc(N)cc(N)n1 | -5.16% (inactive)
53 | COc1ccc(-c2c/c(=N\c3nc(-c4ccccc4)c(C)s3)c3ccccc3o2)cc1O | 6.27% (inactive)
54 | O=C(N/N=C/c1ccc(F)cc1)c1cc(-c2ccco2)nc2ccccc12 | 3.68% (inactive)
55 | Cc1ccccc1OCC(=O)N/N=C/c1ccco1 | -1.78% (inactive)
56 | Cc1ccc(NC(=O)CO/N=C(\N)c2nonc2N)cc1 | -2.61% (inactive)
57 | COC(=O)c1ccc(NC(=S)Nc2ccc3ccccc3c2)cc1 | 19.2% (inactive)
58 | Cn1ccnc1SCC(=O)Nc1sccc1C#N | -14% (inactive)
59 | NC1=NC2=C(CCCC2)C2(CCCCC2)S1 | 3.33% (inactive)
60 | CCCCn1c(O)c(C(CC)=Nc2ccc3c(c2)CCC3)c(=O)[nH]c1=O | 0.23% (inactive)
61 | CC(C)c1ccc(O)c(NC(=O)c2cncc(Br)c2)c1 | -16.4% (inactive)
62 | COc1ccccc1N1CCN(c2ccc(-c3ccccc3)nn2)CC1 | 1.73% (inactive)
63 | Cc1ccccc1Nc1nnc(SCC(=O)NC2CCCc3ccccc32)s1 (stereo not drawn) | -4.71% (inactive)
64 | Cc1[nH]nc2c1C(c1cc(Br)cs1)C(C#N)=C(N)O2 (stereo not drawn) | 16.8% (inactive)
65 | CCCOc1ccc(Cn2cnc3ccccc32)cc1 | 5.83% (inactive)
66 | O=C(OCC1COc2ccccc2O1)c1ccccc1F (stereo not drawn) | -13.2% (inactive)
67 | CN(C)CCOC(=O)Cc1ccc(Cl)cc1 | 7.74% (inactive)
68 | CC(=O)N(Cc1ccc(Cl)cc1)c1cnccn1 | -9.06% (inactive)
69 | C/C(Nc1ccc(F)cc1)=C(/C#N)C(N)=O | 0.93% (inactive)
70 | Cc1ccc2c(c1)cc(CN(Cc1ccc3c(c1)OCO3)C(=O)c1cnccn1)c1nnnn12 | -3.22% (inactive)
71 | Cc1nnc(NC(=O)CSc2ncnc3scc(-c4ccccc4)c23)s1 | -16.3% (inactive)
72 | O=C(CSc1nnnn1-c1ccccc1)CC(=O)Nc1ccc(Cl)cc1 | 5.16% (inactive)
73 | O=C(CSc1nnc2c(Cl)cc(Cl)cn12)NC1CCS(=O)(=O)C1 (stereo not drawn) | -19.5% (inactive)
